Test results from the supplement of paper PMC10849652.
The full data set covers some 7,900 targets. This sample favours those with a hit. About 0.6% of all pairs of compound and target were hits. Values without a mark were called inactive.

Key:
Assay in all cases: log2 fold change, soluble protein after heating vs DMSO (PISA); higher = thermal stabilisation; K562 cells, 10 uM, 30 min; active = over 0.2 and 3.5 SD of the protein, either way, in both replicates (recomputed)
[1] = compound: CS(=O)(=O)c1ccc(-c2cnc(N)c(C(=O)Nc3ccccc3)n2)cc1
In short: (§1)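 K562 cells at 2×10^6 cells/mL were treated with 10 μM compound for 30 min. Aliquots were heated for 3 min across 48°C-58°C, pooled, and extracted in PBS with 0.5% NP-40 at 4°C; soluble protein was the supernatant after 21,000xg for 90 min. Soluble protein was quantified by TMTpro 16plex LC-MS/MS with channel sums equalised, and reported as log2 fold change in thermal stability against DMSO controls, with values from duplicates.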

crizotinib = compound: C[C@@H](Oc1cc(-c2cnn(C3CCNCC3)c2)cnc1N)c1c(Cl)ccc(F)c1Cl [crizotinib]
In short: as §1

[2] = compound: C[C@@H]1COCCN1C2=NC(=NC(=C2)C3(CC3)S(=O)(=O)C)C4=C5C=CNC5=CC=C4
In short: as §1

[3] = compound: C[C@H](C1=CC=C(C=C1)C(=O)NC2=C3C=CNC3=NC=C2)N
In short: as §1

duvelisib = compound: C[C@H](Nc1ncnc2nc[nH]c12)c1cc2cccc(Cl)c2c(=O)n1-c1ccccc1 [duvelisib]
In short: as §1

gandotinib = compound: Cc1cc(Nc2cc(CN3CCOCC3)c3nc(C)c(Cc4ccc(Cl)cc4F)n3n2)n[nH]1 [gandotinib]
In short: as §1

tozasertib = compound: Cc1cc(Nc2cc(N3CCN(C)CC3)nc(Sc3ccc(NC(=O)C4CC4)cc3)n2)n[nH]1 [tozasertib]
In short: as §1

[4] = compound: Cc1cc(SCc2sc(-c3ccc(C(F)(F)F)cc3)nc2C)ccc1OCC(=O)O
In short: as §1

doramapimod = compound: Cc1ccc(-n2nc(C(C)(C)C)cc2NC(=O)Nc2ccc(OCCN3CCOCC3)c3ccccc23)cc1 [doramapimod]
In short: as §1

ispinesib = compound: Cc1ccc(C(=O)N(CCCN)[C@@H](c2nc3cc(Cl)ccc3c(=O)n2Cc2ccccc2)C(C)C)cc1 [ispinesib]
In short: as §1

bafetinib = compound: Cc1ccc(NC(=O)c2ccc(CN3CC[C@H](N(C)C)C3)c(C(F)(F)F)c2)cc1Nc1nccc(-c2cncnc2)n1 [bafetinib]
In short: as §1

[5] = compound: Cc1cccc(CC(=O)N2CCc3c2ccc(-c2cn(C)c4ncnc(N)c24)c3F)n1
In short: as §1

nilotinib = compound: Cc1cn(-c2cc(NC(=O)c3ccc(C)c(Nc4nccc(-c5cccnc5)n4)c3)cc(C(F)(F)F)c2)cn1 [nilotinib]
In short: as §1

[6] = compound: Cc1nc(Nc2n[nH]c3c2CN(C(=O)N[C@H](CN(C)C)c2ccccc2)C3(C)C)c2sccc2n1
In short: as §1

dasatinib = compound: Cc1nc(Nc2ncc(C(=O)Nc3c(C)cccc3Cl)s2)cc(N2CCN(CCO)CC2)n1 [dasatinib]
In short: as §1

[7] = compound: Cc1ncc(-c2ccnc(Nc3ccc(S(C)(=O)=O)cc3)n2)n1C(C)C
In short: as §1

[8] = compound: Cn1cc(-c2ccc3c(c2)CCN3C(=O)Cc2cccc(C(F)(F)F)c2)c2c(N)ncnc21
In short: as §1

[9] = compound: Cn1cc(-c2ccc3nnc(C(F)(F)c4ccc5ncccc5c4)n3n2)cn1
In short: as §1

tipifarnib = compound: Cn1cncc1[C@@](N)(c1ccc(Cl)cc1)c1ccc2c(c1)c(-c1cccc(Cl)c1)cc(=O)n2C [tipifarnib]
In short: as §1

mubritinib = compound: FC(F)(F)c1ccc(/C=C/c2nc(COc3ccc(CCCCn4ccnn4)cc3)co2)cc1 [mubritinib]
In short: as §1

UniProt Q8NBJ9, sequence (Q8NBJ9 whole entry, looked up): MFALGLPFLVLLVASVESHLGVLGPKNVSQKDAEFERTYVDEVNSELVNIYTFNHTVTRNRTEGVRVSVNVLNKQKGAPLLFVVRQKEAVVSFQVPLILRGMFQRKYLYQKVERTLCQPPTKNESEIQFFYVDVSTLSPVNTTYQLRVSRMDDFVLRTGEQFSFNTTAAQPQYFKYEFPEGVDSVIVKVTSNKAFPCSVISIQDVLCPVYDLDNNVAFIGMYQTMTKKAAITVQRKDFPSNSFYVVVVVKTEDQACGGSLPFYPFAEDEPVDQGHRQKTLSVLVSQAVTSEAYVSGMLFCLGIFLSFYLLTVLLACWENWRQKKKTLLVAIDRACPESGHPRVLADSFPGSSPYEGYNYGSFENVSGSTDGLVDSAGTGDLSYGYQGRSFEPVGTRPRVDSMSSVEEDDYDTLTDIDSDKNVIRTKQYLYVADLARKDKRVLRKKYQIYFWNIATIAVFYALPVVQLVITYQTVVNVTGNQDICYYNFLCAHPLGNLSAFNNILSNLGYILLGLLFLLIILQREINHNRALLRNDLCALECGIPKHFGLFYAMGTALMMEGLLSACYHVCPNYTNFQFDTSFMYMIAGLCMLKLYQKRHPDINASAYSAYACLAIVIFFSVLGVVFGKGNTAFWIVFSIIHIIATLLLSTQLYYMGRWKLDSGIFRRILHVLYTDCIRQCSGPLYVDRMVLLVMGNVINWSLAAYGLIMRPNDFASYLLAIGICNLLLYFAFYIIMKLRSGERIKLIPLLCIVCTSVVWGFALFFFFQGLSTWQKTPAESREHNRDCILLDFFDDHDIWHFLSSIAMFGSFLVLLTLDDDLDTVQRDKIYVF
UniProt Q13530, sequence (Q13530 whole entry, looked up): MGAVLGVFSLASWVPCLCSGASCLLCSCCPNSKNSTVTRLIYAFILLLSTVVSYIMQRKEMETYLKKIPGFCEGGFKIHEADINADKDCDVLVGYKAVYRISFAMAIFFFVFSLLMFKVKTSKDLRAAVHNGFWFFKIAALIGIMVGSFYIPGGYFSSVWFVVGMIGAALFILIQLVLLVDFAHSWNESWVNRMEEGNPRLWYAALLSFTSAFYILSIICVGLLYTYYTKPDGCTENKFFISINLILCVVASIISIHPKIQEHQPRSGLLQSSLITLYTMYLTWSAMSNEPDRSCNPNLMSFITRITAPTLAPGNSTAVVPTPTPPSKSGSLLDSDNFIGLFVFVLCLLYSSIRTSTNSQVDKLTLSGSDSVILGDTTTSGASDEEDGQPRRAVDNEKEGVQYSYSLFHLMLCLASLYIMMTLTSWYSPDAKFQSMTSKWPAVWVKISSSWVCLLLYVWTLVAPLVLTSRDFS
UniProt Q9BUV8, sequence (Q9BUV8 whole entry, looked up): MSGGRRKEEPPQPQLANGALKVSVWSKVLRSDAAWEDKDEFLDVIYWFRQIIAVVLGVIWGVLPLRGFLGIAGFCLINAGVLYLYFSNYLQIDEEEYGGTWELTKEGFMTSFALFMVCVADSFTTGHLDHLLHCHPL
UniProt P52306, sequence (P52306 whole entry, looked up): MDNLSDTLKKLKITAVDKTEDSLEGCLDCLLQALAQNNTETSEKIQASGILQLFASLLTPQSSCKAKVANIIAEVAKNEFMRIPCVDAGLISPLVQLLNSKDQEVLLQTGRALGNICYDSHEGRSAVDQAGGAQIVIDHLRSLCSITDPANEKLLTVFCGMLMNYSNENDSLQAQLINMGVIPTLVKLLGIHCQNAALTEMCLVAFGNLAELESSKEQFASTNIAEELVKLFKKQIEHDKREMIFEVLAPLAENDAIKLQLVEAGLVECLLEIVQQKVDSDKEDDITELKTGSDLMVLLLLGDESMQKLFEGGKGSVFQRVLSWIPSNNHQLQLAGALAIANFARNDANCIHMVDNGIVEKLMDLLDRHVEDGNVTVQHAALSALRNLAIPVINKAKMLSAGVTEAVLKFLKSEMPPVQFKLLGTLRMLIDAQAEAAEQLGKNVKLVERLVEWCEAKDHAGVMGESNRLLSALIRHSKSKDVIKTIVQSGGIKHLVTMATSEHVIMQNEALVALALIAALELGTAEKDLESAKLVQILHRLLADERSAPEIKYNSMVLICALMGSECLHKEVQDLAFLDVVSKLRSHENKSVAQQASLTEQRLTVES
UniProt Q8TD22, sequence (Q8TD22 whole entry, looked up): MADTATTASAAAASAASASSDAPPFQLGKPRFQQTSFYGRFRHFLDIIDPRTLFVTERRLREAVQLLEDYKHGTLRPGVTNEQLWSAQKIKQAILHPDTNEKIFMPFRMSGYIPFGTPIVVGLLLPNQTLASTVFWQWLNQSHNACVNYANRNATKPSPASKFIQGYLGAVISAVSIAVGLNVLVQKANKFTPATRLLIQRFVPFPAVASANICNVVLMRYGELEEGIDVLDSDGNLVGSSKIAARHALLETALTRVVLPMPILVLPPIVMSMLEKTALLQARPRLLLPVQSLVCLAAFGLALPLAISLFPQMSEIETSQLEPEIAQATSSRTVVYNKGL
UniProt Q8IZV5, sequence (Q8IZV5 whole entry, looked up): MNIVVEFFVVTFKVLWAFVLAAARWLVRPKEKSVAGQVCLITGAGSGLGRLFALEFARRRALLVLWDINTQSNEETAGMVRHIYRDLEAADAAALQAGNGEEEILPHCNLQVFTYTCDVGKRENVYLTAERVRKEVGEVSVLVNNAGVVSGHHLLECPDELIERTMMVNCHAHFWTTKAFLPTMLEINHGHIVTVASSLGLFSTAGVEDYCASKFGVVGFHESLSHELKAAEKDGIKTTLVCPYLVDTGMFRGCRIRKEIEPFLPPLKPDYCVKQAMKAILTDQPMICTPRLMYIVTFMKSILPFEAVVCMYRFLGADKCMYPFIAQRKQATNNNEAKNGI
UniProt Q5VTB9, sequence (Q5VTB9 whole entry, looked up): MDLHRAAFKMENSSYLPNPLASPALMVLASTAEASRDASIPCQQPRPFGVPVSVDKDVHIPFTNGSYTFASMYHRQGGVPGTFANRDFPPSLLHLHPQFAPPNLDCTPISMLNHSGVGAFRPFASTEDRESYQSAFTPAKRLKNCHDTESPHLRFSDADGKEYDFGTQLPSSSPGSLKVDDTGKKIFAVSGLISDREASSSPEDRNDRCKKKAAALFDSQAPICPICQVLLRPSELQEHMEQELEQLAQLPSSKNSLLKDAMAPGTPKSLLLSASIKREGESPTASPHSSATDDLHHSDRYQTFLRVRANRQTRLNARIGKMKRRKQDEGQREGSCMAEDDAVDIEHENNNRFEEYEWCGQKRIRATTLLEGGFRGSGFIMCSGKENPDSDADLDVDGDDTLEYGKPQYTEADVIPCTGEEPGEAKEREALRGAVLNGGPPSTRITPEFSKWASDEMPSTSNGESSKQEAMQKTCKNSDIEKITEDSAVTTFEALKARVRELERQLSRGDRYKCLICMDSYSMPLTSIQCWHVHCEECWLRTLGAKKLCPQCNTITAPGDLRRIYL
UniProt Q8IXJ6, sequence (Q8IXJ6 whole entry, looked up): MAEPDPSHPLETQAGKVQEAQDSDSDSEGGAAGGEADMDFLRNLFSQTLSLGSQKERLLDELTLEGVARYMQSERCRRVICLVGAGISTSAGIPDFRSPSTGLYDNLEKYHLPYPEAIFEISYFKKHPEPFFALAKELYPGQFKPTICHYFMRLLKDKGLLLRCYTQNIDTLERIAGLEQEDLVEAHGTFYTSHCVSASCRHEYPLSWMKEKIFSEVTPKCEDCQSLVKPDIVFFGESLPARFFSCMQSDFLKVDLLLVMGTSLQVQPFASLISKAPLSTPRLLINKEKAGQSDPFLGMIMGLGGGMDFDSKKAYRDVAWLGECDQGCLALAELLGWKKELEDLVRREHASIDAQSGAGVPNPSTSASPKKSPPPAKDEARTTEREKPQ
UniProt Q9HB40, sequence (Q9HB40 whole entry, looked up): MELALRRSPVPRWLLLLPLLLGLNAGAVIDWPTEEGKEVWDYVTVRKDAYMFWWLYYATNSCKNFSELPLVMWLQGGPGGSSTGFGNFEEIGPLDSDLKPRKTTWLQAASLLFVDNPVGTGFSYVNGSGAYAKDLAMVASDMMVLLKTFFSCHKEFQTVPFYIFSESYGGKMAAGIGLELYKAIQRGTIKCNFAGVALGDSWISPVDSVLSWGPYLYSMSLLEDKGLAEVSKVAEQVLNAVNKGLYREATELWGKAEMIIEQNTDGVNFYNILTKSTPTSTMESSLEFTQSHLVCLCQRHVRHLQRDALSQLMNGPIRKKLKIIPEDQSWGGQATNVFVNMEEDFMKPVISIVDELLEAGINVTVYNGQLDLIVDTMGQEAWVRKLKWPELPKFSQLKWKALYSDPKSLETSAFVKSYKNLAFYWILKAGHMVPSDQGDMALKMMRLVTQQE
UniProt Q15050, sequence (Q15050 whole entry, looked up): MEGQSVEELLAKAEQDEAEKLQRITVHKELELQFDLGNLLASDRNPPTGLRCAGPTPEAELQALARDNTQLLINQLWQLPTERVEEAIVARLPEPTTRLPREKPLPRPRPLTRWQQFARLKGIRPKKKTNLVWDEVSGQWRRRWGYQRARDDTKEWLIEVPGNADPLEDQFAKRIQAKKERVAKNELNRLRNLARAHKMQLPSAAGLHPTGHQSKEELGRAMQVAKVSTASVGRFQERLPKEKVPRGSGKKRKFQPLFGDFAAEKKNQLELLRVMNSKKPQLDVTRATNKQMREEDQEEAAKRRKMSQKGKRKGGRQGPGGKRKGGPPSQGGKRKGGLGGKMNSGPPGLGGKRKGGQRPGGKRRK
UniProt Q8N5L8, sequence (Q8N5L8 whole entry, looked up): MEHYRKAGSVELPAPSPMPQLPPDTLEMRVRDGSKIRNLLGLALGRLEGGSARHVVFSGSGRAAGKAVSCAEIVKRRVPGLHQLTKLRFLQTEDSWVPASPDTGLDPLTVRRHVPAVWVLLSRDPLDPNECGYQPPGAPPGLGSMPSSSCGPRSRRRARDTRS

Target	log2 fold change [1]	log2 fold change (crizotinib)	log2 fold change [2]	log2 fold change [3]	log2 fold change (duvelisib)	log2 fold change (gandotinib)	log2 fold change (tozasertib)	log2 fold change [4]	log2 fold change (doramapimod)	log2 fold change (ispinesib)	log2 fold change (bafetinib)	log2 fold change [5]	log2 fold change (nilotinib)	log2 fold change [6]	log2 fold change (dasatinib)	log2 fold change [7]	log2 fold change [8]	log2 fold change [9]	log2 fold change (tipifarnib)	log2 fold change (mubritinib)
RDH10 (UniProt Q8IZV5)	-0.016	0.087	0.116	-0.011	0.015	-0.111	-0.009	-0.003	-0.016	0.036	-0.031	0.15	0.051	-0.032	0.237 (active)	-0.014	0.37 (active)	0.183	0.028	0.106
RPS3 (UniProt P23396)	-0.07	0.025	-0.258	0.203	-0.06	0.134	0.022	0.045	0.077	-0.127	0.219	-0.004	-0.009	0.193	0.063	-0.056	-0.132	-0.028	0.075	-0.045
SIDT2 isoform 2 (UniProt Q8NBJ9)	0.132	-0.026	-0.017	-0.004	0.059	0.006	0.004	-0.186	0.254	-0.143	-0.24	-0.025	-0.005	0.104	0.041	0.025	-0.003	0.038	0.073	-0.001
ROCK2 (UniProt O75116)	0.033	-0.041	0.026	0.392 (active)	0.025	-0.049	-0.035	0.004	0.007	-0.049	-0.033	-0.006	-0.05	-0.202	-0.064	0.009	-0.091	0.014	-0.008	0.013
SERINC3 (UniProt Q13530)	0.15	-0.228	0.017	0.225	0.162	-0.088	0.046	0.096	-0.051	-0.17	-0.031	-0.035	0.02	0.039	-0.123	0.07	-0.014	-0.077	-0.115	0.009
SAAL1 (UniProt Q96ER3)	0.013	-0.129	0.047	0.008	0.036	0.022	-0.044	0.019	-0.006	-0.049	-0.102	0.047	-0.042	0.161	-0.101	0.246	-0.06	0	-0.053	0.109
RAB5IF isoform 5 (UniProt Q9BUV8)	-0.036	-0.094	0.076	-0.007	0.078	0.04	-0.156	-0.002	0.025	0.157	0.034	-0.01	-0.042	-0.011	0.062	-0.051	-0.054	0	-0.013	0.079
RPS12 (UniProt P25398)	-0.041	0.078	-0.098	0.165	-0.061	0.124	-0.003	-0.011	0.012	0.017	0.112	0.006	0.002	0.126	0.08	-0.012	-0.013	-0.004	0.049	-0.08
RPL38 (UniProt P63173)	-0.039	-0.069	-0.258 (active)	0.077	-0.064	0.144	-0.017	-0.008	0.017	-0.093	0.089	0.01	0.026	0.155	0.057	-0.003	-0.023	-0.022	-0.021	0.006
RAP1GDS1 isoform 5 (UniProt P52306)	0.061	-0.062	0.08	0.009	-0.009	-0.066	0.079	0.036	-0.014	-0.096	0.097	0.07	-0.077	-0.105	-0.083	0.042	-0.005	0.03	-0.041	0.026
SCPEP1 (UniProt Q9HB40)	-0.03	-0.254 (active)	-0.041	-0.028	0.083	0.127	-0.03	0.032	-0.032	-0.163	-0.499 (active)	-0.013	0.028	-0.006	-0.007	-0.004	0.023	0.034	0.026	0.04
SFXN5 (UniProt Q8TD22)	0.144	0.021	0.073	-0.137	-0.07	-0.026	-0.015	0.076	-0.055	0.049	-0.3 (active)	0.017	-0.052	0.049	0.084	0.134	0.107	0.093	0.022	0.041
RRS1 (UniProt Q15050)	-0.022	0	-0.365	0.304	-0.181	0.089	0.094	-0.034	0.235	0.019	0.121	-0.125	-0.024	0.073	0.161	0.267	-0.431	-0.165	0.105	-0.226
RNF220 (UniProt Q5VTB9)	-0.001	0.096	-0.003	-0.042	0.055	-0.012	0.043	-0.011	-0.057	0.073	-0.064	0.008	0.009	-0.058	0.01	0.037	-0.034	0.239 (active)	-0.003	0.002
SIRT2 (UniProt Q8IXJ6)	0.042	-0.015	-0.002	0.072	-0.048	0.002	-0.099	-0.032	-0.009	-0.001	-0.041	-0.003	0.061	-0.006	-0.032	-0.051	0.104	-0.002	0.027	0.067
RPP25L (UniProt Q8N5L8)	-0.031	0.059	-0.014	0.145	0.06	0.045	-0.01	-0.019	-0.005	-0.027	0.143	-0.04	0.044	-0.087	0.09	-0.031	-0.058	0.004	0.044	-0.004
